Screens as filed in PubChem BioAssay.
A549 tox = counter-screen for Nrf2 inhibitors: cytotoxicity in A549 cells; actives 0.16% (n = 390,000); Potency, µM (highest dose often 46 µM), without a hit: top-dose activity change, negative = cytotoxicity, hits mostly inhibitors; A549 ARE-Fluc cells, CellTiter-Fluor viability, 18-24 h; note: potency is the fitted concentration of half-maximal effect
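A549 ARE_Fluc cells in 5% FBS OPTI-MEM were exposed to compounds in concentration-response for 18-24 h at 37 deg C. Viability was read by CellTiter-Fluor fluorescence (Ex 405/Em 525) after 30 min, before the luciferase read.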
KB-V1 MDR tox = kills drug-selected multidrug resistant KB-V1 cells. actives 3.4% (n = 400,000). Potency, µM (highest dose often 46.1 µM), most hits filed as cytotoxic. KB-V1 MDR cells viability, CellTiter-Glo, 72 h; note: potency is the fitted concentration of half-maximal effect; nearly all actives have a fitted effect of over 60% in size
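KB-V1 cells (P-gp-expressing MDR subline of KB-3-1) in phenol-red-free DMEM with 10% FBS were exposed to library compounds over a concentration series for 72 h at 37 degrees C. Viability read by CellTiter-Glo luminescence; concentration-effect curves fitted after normalization.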
Nrf2 inh = Nrf2 pathway inhibition | actives 2.1% (n = 360,000) | Potency, µM (top dose mostly 46 µM), without a hit: at the highest dose activity change, negative = inhibition, most hits filed as inhibitors | A549 ARE-Fluc reporter, luciferase luminescence, 18-24 h; note: potency is the fitted concentration of half-maximal effect; nearly all actives have a fitted effect of over 60% in size
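Two sequential reads on A549 ARE_Fluc cells exposed to compound for 18-24 h: a CellTiter-Fluor fluorescence read for viability, then a luciferase luminescence read for Nrf2/ARE activity.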
PI4K2A inh = blocks human PI4K2A kinase activity. AID 1346378. activity change, negative = inhibition, % at 76.9 µM. actives 0.13% (n = 420,000). Q9BTU6. purified PI4K2A, ADP-Glo luminescence, 1 h; hits give low values; in the data active = activity change below about -50%; inconclusive = mostly about -30% to -49%;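 note: -100% = wells without enzyme as full effect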
Target sequence (Q9BTU6 whole entry, looked up): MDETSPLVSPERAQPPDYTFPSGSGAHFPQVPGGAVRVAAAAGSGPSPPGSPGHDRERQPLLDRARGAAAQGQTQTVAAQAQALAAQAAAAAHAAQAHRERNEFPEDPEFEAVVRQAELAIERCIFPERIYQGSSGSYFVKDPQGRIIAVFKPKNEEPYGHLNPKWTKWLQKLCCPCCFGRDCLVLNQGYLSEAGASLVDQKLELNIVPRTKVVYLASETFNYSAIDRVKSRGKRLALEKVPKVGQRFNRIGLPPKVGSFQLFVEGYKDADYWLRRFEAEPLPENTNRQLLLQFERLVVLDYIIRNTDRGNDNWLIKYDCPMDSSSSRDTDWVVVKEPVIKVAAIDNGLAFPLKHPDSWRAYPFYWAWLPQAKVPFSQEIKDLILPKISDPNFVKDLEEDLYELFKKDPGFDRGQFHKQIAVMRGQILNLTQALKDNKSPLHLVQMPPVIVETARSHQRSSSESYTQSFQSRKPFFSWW
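In this quantitative HTS, ADP production by PI4K2A was quantified luminescently after 1 h at ambient temperature; 100 microM adenosine served as plate-quality control.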
KB-3-1 tox = kills parental KB-3-1 adenocarcinoma cells; Potency, µM (series often up to 46.1 µM), hits mostly cytotoxic; KB-3-1 viability, CellTiter-Glo ATP luminescence, 72 h; actives 1.4% (n = 400,000); note: potency is the fitted concentration of half-maximal effect; nearly all actives have a fitted effect of over 60% in size
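Cytotoxicity measured as CellTiter-Glo luminescence after 72 h at 37 C. Compound titrations were pinned onto drug-naive KB-3-1 parental adenocarcinoma cells grown in DMEM with 10% FBS, and normalized data fitted to concentration-response curves.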
Giardia kill = kills Giardia lamblia; Giardia lamblia trophozoite viability; activity change, % at 7.66 µM, hits read low; actives 0.15% (n = 340,000); AID 540267; in the data active = activity change below about -80%; inconclusive = between about -30% and that limit;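 note: parasites exposed to compound for two days anaerobically before the ATP read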
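Anaerobic 48 hrs incubation at 37 deg C of 100 trophozoites/well with test compounds; ATPLite 1-Step luminescence, 15-30 min RT, reports cellular ATP as viability.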
* marks the source's active call; other numbers are inactive results; i = inactive; ? = inconclusive; . = no result shown; [ ] = another dose, or the depositor's remark. Hits are enriched below; roughly 5.7% of the tested compounds scored in any of these assays. Unless noted, calls come from the whole dose curve; as a rule, active = well fitted curve in the direction sought with a large enough effect; inconclusive = small, poorly fitted or top-dose-only effect, or another doubt; inactive = no such curve, though single readings can be large; an effect the other way counts as inactive or inconclusive. Unless noted, % is set by controls: 0 for no effect and ±100 for the full control effect.

SMILES	A549 tox	KB-V1 MDR tox	Nrf2 inh	PI4K2A inh	KB-3-1 tox	Giardia kill
Cc1ccc(-c2nnc(Nc3ccc(Br)cc3)c3ccccc23)cc1S(=O)(=O)N1CCOCC1	4%	i	.	3	i	.
CCN1CC=C2C(C#N)=C(N)C(C#N)(C#N)[C@H](c3cccc(OC)c3OC)[C@H]2C1	-3%	i	.	0	i	-4
N#CCCn1cc(C=C(C#N)C#N)c(-c2ccc(-c3ccccc3)cc2)n1	-6%	21µM*	12%	1	?	-5
O=S(=O)(c1ccc(NC(=S)NN=Cc2ccccc2O)cc1)N1CCCCC1	?	7.3µM*	?	7	i	-15
CCCN(CC1CC1)C(=O)CN1C(=O)C2CCCCN2C(=O)c2ccccc21 (stereo not drawn)	.	.	.	6	.	.
O=C(c1ccc2c3n(nc2c1)-c1ccccc1CO3)N1CCOCC1	2%	?	?	-55*	7.3µM*	10
COc1cccc(N2CCc3c(C)nc4ccc(Cl)cc4c32)c1	?	16µM*	?	-15	?	-1
COC(=O)c1c(C(=O)OC)c(-c2ccc(C)cc2)n2c1CCC2	-11%	15µM*	.	2	i	-10
Cc1cccc(NC(=O)c2sc3nc4c(cc3c2N)CN(C(C)C)CC4)c1	-14%	i	16µM*	3	?	.
Cc1nc([N+](=O)[O-])c(Br)n1Cc1ccc(Cl)c(Cl)c1	?	?	16µM*	23	?	5
CN(Cc1ccc(F)cc1)C(=O)CN1C(=O)C2(OCCCO2)c2ccccc21	.	.	.	-4	.	.
CCCn1c2c(c(=N)c3c1CCC3)CCCC2	4%	?	?	-7	?	-13
Cc1ccc(S(=O)(=O)NNC(=O)c2c(O)c3ccccc3[nH]c2=O)cc1	-10%	2.6µM*	-20%	1	i	47
Cc1cc(C)n(-c2ccc(C(=O)Nc3ccc4c(c3)OCO4)cc2)n1	-14%	i	?	-2	i	9
COC(=O)c1ccccc1NC(=O)C1=CC(c2ccc(C)cc2)=NS(=O)(=O)N1C	-12%	i	18µM*	0	i	.
Cc1cc(N/N=C/c2ccccc2)nc(NCc2ccccc2)n1	-2%	13µM*	10%	0	i	-7
Cc1ccc(-c2c[n+](Cc3ccc(Cl)c(Cl)c3)c3n2CCC3)cc1	-3%	i	-13%	0	3.7µM*	-8
Cn1c(=O)n(C)c2cc([N+](=O)[O-])c(N3CCN(C(=O)c4ccccc4)CC3)cc21	-8%[1.84 µM]	i	?	4	i	-1
O=C(N/N=C/c1ccc(Cl)cc1)c1cc(-c2cccnc2)nc2ccccc12	?	9.2µM*	16%	1	9.2µM*	-16
CC1CCc2c(sc(NC(=O)c3cccs3)c2C(=O)O)C1 (stereo not drawn)	?	i	?	0	10µM*	4
COC(=O)c1ccc(NS(=O)(=O)c2cc(-c3cc(C)no3)ccc2OC)cc1	-13%	?	-12%	1	5.8µM*	-3
O=C(NNc1nc(-c2ccccc2)c2cc(Br)ccc2n1)c1ccc(S(=O)(=O)N2CCOCC2)cc1	-8%	?	?	-1	i	-27
COc1cc(N)c(NC(=O)/C=C/c2nc3cc(OC)c(OC)cc3[nH]2)cc1OC	.	i	.	.	i	.
Cn1c(CSCc2ccccc2Cl)nnc1SCC(=O)Nc1nccs1	3%	21µM*	.	-4	i	5
O=C(Cc1ccc(F)cc1)Nc1cccc2cccnc12	16%	16µM*	6%	4	i	-12
SMILES	A549 tox	KB-V1 MDR tox	Nrf2 inh	PI4K2A inh	KB-3-1 tox	Giardia kill
CC1(C)S[C@@H]2[C@H](NC(=O)COc3ccccc3)C(=O)N2[C@@H]1C(=O)OCc1cccc2cccnc12	.	i	.	.	i	.
Cc1ccc2c(c1)[C@H]1[C@H](CO2)[C@H](c2ccccc2)[C@]2(C)C(=O)NCC(=O)N12	-4%	?	-9%	-2	i	-1
COc1ccccc1S(=O)(=O)Cc1ccc(C(=O)NCc2ccc(Cl)cc2)o1	-5%	i	?	7	i	.
COc1ccc(-c2ccc3c(c2)O[C@@H](CN(C)C(=O)c2ccccc2F)[C@@H](C)CN([C@@H](C)CO)S3(=O)=O)cc1	.	i	.	-1	i	.
O=C1/C(=C/c2ccccc2)CCc2ccc(Cl)nc21	10%	21µM*	-14%	-14	i	-9
O=C(NCC(O)CO)c1c(I)c(C(=O)NCC(O)CO)c(I)c(N(CCO)C(=O)CO)c1I (stereo not drawn)	.	.	.	-5	.	.
CN(C)CCN(Cc1ccco1)C(=O)c1cc2c(s1)-c1ccccc1OC2	-9%	.	8%	4	.	.
COc1cccc(CN(C)C(=O)c2cccc(S(=O)(=O)N3CCN(c4ccc(F)cc4)CC3)c2)c1OC	?	?	8.2µM*	0	?	-7
CC(=O)N1c2ccc(S(=O)(=O)NCC3CCC(C(=O)N4CC(C)CC(C)C4)CC3)cc2CC1C (stereo not drawn)	-13%	i	16µM*	-3	i	39
CC1CCN(c2ccc(NC(=O)c3ccc([N+](=O)[O-])o3)cc2)CC1	?	10µM*	-10%	-9	5.2µM*	?
O=C1C(Cl)=C(NCCc2ccccc2)C(=O)c2ccccc21	-5%	?	2%	-10	?	1
CCCCCCCCN1CCS(=O)(=O)N(Cc2ccccc2)C(C(=O)OC)C1 (stereo not drawn)	.	.	.	-2	.	.
COc1ccc(-c2cc(NC=O)c3ncc(-c4cccc(OC)c4)n3c2)cc1	.	7.3µM*	.	-9	6.5µM*	.
O=C(CSc1ccccc1C(=O)O)NC1CCCCCCC1	2%	i	?	-5	i	-9
CCN(CC)S(=O)(=O)c1ccc2c(c1)N(CC(=O)Nc1cccc(C#N)c1)C(=O)CO2	-8%	.	-2%	3	.	.
O=C(c1ccc(-c2ccccc2)cc1)c1ccccc1C(=O)N1CCOCC1	-15%	21µM*	-14%	-4	i	-19
C[C@H](c1ccccc1)N1C[C@H](COCc2ccccc2)Oc2cc(N3CC[C@@H](O)C3)ccc2S1(=O)=O	.	23µM*	.	-1	i	.
CCOc1c2c(c(-c3ccc4c(c3)OCO4)c3cc(OC)c(OC)cc13)C(=O)OC2	2.9µM*	?	1.8µM*	.	1.3µM*	16
O=C1/C(=C\c2cc([N+](=O)[O-])ccc2O)SC(=S)N1Cc1ccc(Cl)cc1	?	23µM*	?	19	?	-9
CCCCn1c(CN(Cc2ccccc2)Cc2ccccc2)nc2c1c(=O)n(C)c(=O)n2C	2%	?	6%	-1	?	-5
O=C(COc1ccccc1)Nc1ccc(N2CCN(C(=O)c3ccco3)CC2)cc1	2%	?	1%	1	i	-12
O=S(=O)(c1ccccc1)c1cnc(-c2cccnc2)nc1-c1ccccc1	0%	8.2µM*	10%	3	i	-2
FC(F)(F)c1ccccc1NC(=S)OC1CCC12CCC(c1ccccc1)CC2 (stereo not drawn)	.	.	.	-5	.	.
COc1ccc(C(=O)Nc2ccccc2C(=O)Nc2ccccc2)cc1	.	i	.	-4	i	.
